From PubChem BioAssay AID1159580 (chemical genetic matrix, 2015)
Hit rate of the full screen: of about 5,500 compounds, about 2,000 (36%) were called active. Another 18% or so got no clear call; they are omitted. No stated cut-off is given here; in the data, active means normalized growth mostly below about 0.91 (no sharp cut-off); inconclusive means no clear call, values can overlap the other calls; inactive means mostly above about 0.92. Some of the results follow.

Assay: chemical genetic growth profiling, strain panel (AID 1159580);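 further: tested at 20 µM; growth read once vehicle control cultures reached saturation at 30 °C; 1 = growth at the plate median or of vehicle wells; lower values mean less growth of the strain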
Details: S. cerevisiae deletion strains, growth OD

Measured: normalized growth

CC(=O)O[C@@H]1CC2C(C)(C)[C@H](O)C[C@H](O)[C@]2(C)C2CC[C@@]3(C)C(=CC(=O)O[C@H]3c3ccoc3)[C@@]21C (stereo not given in full)
inactive: locus YAL021C, strain ccr4, hits give low values 0.977 | locus YAL026C, strain drs2, hits give low values 0.988 | locus YAL030W, strain snc1, hits give low values 1 | locus YBL061C, strain skt5, hits give low values 1 | locus YBR009C, strain hhf1, hits give low values 1.02 | locus YBR023C, strain chs3, hits give low values 0.991 | locus YBR171W, strain sec66, hits give low values 1.01 | locus YBR231C, strain swc5, hits give low values 1 | locus YBR279W, strain paf1, hits give low values 0.979 | locus YCL011C, strain gbp2, hits give low values 0.969 | locus YCL016C, strain dcc1, hits give low values 0.973 | locus YCL069W, strain vba3, hits give low values 0.99 | locus YCR088W, strain abp1, hits give low values 0.992 | locus YDL005C, strain med2, hits give low values 0.981 | locus YDL040C, strain nat1, hits give low values 0.99 | locus YDR001C, strain nth1, hits give low values 0.979 | locus YDR069C, strain doa4, hits give low values 0.983 | locus YDR137W, strain rgp1, hits give low values 0.981 | locus YDR159W, strain sac3, hits give low values 0.978 | locus YDR195W, strain ref2 0.989 | locus YDR297W, strain sur2, hits give low values 0.98 | locus YDR334W, strain swr1, hits give low values 0.977 | locus YDR335W, strain msn5, hits give low values 0.973 | locus YDR392W, strain spt3, hits give low values 0.914 | locus YEL003W, strain gim4, hits give low values 1.01 | locus YEL037C, strain rad23, hits give low values 0.99 | locus YEL061C, strain CIN8 (second series), hits give low values 0.995 | locus YER015W, strain faa2, hits give low values 0.976 | locus YER016W, strain bim1, hits give low values 1.01 | locus YER111C, strain swi4, hits give low values 0.978 | locus YER155C, strain BEM2 (second series), hits give low values 1.04 | locus YFR010W, strain ubp6, hits give low values 1.02 | locus YGL167C, strain pmr1, hits give low values 0.991 | locus YGL173C, strain kem1, hits give low values 1.05 | locus YGL227W, strain vid30, hits give low values 0.986 | locus YGL240W, strain doc1, hits give low values 1.03 | locus YGL253W, strain hxk2, hits give low values 0.941 | locus YHR013C, strain ard1, hits give low values 0.952 | locus YHR027C, strain rpn1, hits give low values 0.979 | locus YHR142W, strain chs7, hits give low values 0.945 | locus YJL092W, strain hpr5, hits give low values 0.985 | locus YJL095W, strain BCK1 (second series), hits give low values 0.991 | locus YJL115W, strain asf1, hits give low values 0.963 | locus YJL129C, strain trk1, hits give low values 0.994 | locus YJL154C, strain vps35, hits give low values 0.981 | locus YJL164C, strain tpk1, hits give low values 0.992 | locus YJL166W, strain qcr8, hits give low values 1.02 | locus YKL160W, strain elf1, hits give low values 0.981 | locus YKR026C, strain gcn3, hits give low values 0.989 | locus YKR091W, strain srl3, hits give low values 0.976 | locus YLL001W, strain dnm1, hits give low values 0.998 | locus YLL026W, hits give low values 0.996 | locus YLL041C, strain sdh2, hits give low values 0.984 | locus YLR027C, strain aat2, hits give low values 1.01 | locus YLR221C, strain rsa3, hits give low values 1.03 | locus YLR258W, strain gsy2, hits give low values 0.974 | locus YLR262C, strain YPT6 (second series), hits give low values 0.967 | locus YLR320W, strain mms22, hits give low values 1.02 | locus YLR342W, strain FKS1, hits give low values 0.991 | locus YLR357W, strain rsc2, hits give low values 0.984 | locus YLR370C, strain arc18, hits give low values 0.983 | locus YLR384C, strain iki3, hits give low values 0.978 | locus YML120C, strain ndi1, hits give low values 1.01 | locus YMR058W, strain fet3, hits give low values 1 | locus YMR125W, strain sto1, hits give low values 0.991 | locus YMR129W, hits give low values 0.972 | locus YMR205C, strain PFK2, hits give low values 1.04 | locus YMR231W, strain pep5, hits give low values 1 | locus YNL071W, strain lat1, hits give low values 1 | locus YNL209W, strain ssb2, hits give low values 0.968 | locus YNL248C, strain rpa49, hits give low values 0.967 | locus YNL322C, strain KRE1 (second series), hits give low values 1.01 | locus YNR049C, strain mso1, hits give low values 0.961 | locus YOR001W, strain rrp6, hits give low values 1.03 | locus YOR070C, strain gyp1, hits give low values 0.989 | locus YOR080W, strain dia2, hits give low values 0.986 | locus YOR083W, strain WHI5, hits give low values 0.954 | locus YOR106W, strain vam3, hits give low values 0.946 | locus YOR265W, strain rbl2, hits give low values 0.991 | locus YOR270C, strain vph1, hits give low values 0.926 | locus YOR290C, strain snf2, hits give low values 0.942 | locus YPL051W, strain arl3, hits give low values 0.994 | locus YPL078C, strain atp4, hits give low values 0.988 | locus YPL106C, strain sse1, hits give low values 0.975 | locus YPL240C, strain hsp82, hits give low values 0.994
